According to PubChem BioAssay (EPA / NIEHS):
Records with an inconclusive call do not appear. The source made the active and inactive calls. Rule for the calls, unless noted: active = hit-call score of the fitted dose curve at least 0.9, where 1 is the maximum; inactive = score below 0.9.

Columns and labels:
[1] = CCTE_Mundy_HCI_Cortical_Synap_Neur_Matur_NeuriteLength: CCTE's Synaptogenesis and Neurite Maturation Assay in rat cortical cells for Neurite Length, Mundy Lab (AID 2284214)
In short: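 Cultures of rat primary cortical cells received chemical at DIV 7 and were fixed at DIV 12, after glial arrest with AraC at DIV 5. Neurite length was measured by automated imaging of MAP2 immunofluorescence.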

[2] = CCTE_Mundy_HCI_Cortical_Synap_Neur_Matur_NeuriteSpotCountPerNeuron: CCTE's Synaptogenesis and Neurite Maturation Assay in rat cortical cells for Neurite Spot Count per Neuron Count, Mundy Lab (AID 2284215)
In short: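 Developing rat cortical neurons, with glia suppressed by AraC, are exposed to chemicals from DIV 7 to DIV 12. Automated fluorescence imaging of MAP2-labelled neurites and synaptophysin puncta yields a count per neuron, normalised against DMSO wells.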

[3] = CCTE_Mundy_HCI_Cortical_Synap_Neur_Matur_SynapseCount: CCTE's Synaptogenesis and Neurite Maturation Assay in rat cortical cells for Synapse Count, Mundy Lab (AID 2284218)
In short: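 Cells were plated, allowed 2 hr to attach, treated with AraC at DIV 5, then exposed to chemicals from DIV 7 until DIV 12. After fixation and MAP2/synaptophysin immunolabelling, synapses per neuron were quantified by automated imaging against DMSO.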

[4] = CCTE_Mundy_HCI_Cortical_Synap_Neur_Matur_NeuriteCount: CCTE's Synaptogenesis and Neurite Maturation Assay in rat cortical cells for Neurite Count, Mundy Lab (AID 2284222);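 note: exposure from day 7 to day 12 in vitro with readout at day 12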
In short: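 Primary rat cortical cells were plated, treated with AraC at DIV 5, then exposed to chemicals from DIV 7 through DIV 12. After fixation and immunostaining for MAP2 and synaptophysin, imaging quantified neurites, with DMSO as the negative control.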

[5] = CCTE_Mundy_HCI_Cortical_Synap_Neur_Matur_CellBodySpotCount: CCTE's Synaptogenesis and Neurite Maturation Assay in rat cortical cells for Cell Body Spot Count, Mundy Lab (AID 2284223)
In short: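 Chemicals were applied to AraC-treated rat primary cortical cells at DIV 7 and measured at DIV 12. Fixed cells were labelled for MAP2, synaptophysin and nuclei, and high-content imaging gave cell body synaptophysin spot counts per neuron relative to DMSO.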

[6] = CCTE_Mundy_HCI_hNP1_Pro_ResponderAvgInten: CCTE's Proliferation Assay in human neuroprogenitor cells, Mundy Lab (AID 2284224; active = hit-call score of the fitted dose curve at least 0.9, where 1 is the maximum;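 note: human neural progenitor cells hNP1 derived from WA09 embryonic stem cells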)
In short: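 Proliferation was scored as BrdU labelling intensity in human neural progenitors derived from WA09 embryonic cells, measured 26.25 hours after chemical dosing. Activity was fitted relative to DMSO.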

[7] = UKN2_HCS_IMR90_cell_viability: Viability Assessment in the University of Konstanz (UKN) Leist Lab Neural Crest Cell Migration Assay in human induced IMR90 Pluripotent Stem Cells (UKN2) (AID 2284233);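 note: cells exposed to compound for 24 h after a 24 h migration phase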
In short: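 After calcein-AM/Hoechst staining, viability is quantified by high-content fluorescence imaging, relative to DMSO, in iPSC (IMR90)-derived neural crest cells. Exposure lasts 24 h, starting after a 24 h migration period on PLO/laminin/fibronectin coating.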

[8] = CCTE_Mundy_HCI_Cortical_NOG_NeuronCount: CCTE's Neurite Outgrowth Assay in rat cortical cells for Neuron Count, Mundy Lab (AID 2284236; active = hit-call score of the fitted dose curve at least 0.9, where 1 is the maximum;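 note: neurons counted by imaging betaIII-tubulin and Hoechst stained cortical cells; cells exposed to compound for about 48 hours before fixation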)
In short: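 Read-out: neuron number by high-content imaging of betaIII-tubulin (Alexa Fluor-488) and Hoechst-labelled rat primary cortical cells.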

[9] = CCTE_Mundy_HCI_Cortical_NOG_BPCount: CCTE's Neurite Outgrowth Assay in rat cortical cells for Branch Point Count, Mundy Lab (AID 2284237);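 note: branch points counted about two days after chemical exposure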
In short: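 Measured 50.33 h after dosing, this morphology endpoint uses rat primary cortical cultures labelled for betaIII-tubulin. Branch points are quantified by high-content imaging, with DMSO as negative control and baseline.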

[10] = CCTE_Mundy_HCI_hNP1_Casp3_7: CCTE's Caspase-Glo 3/7 Assay in human neuroprogenitor cells for Apoptosis, Mundy Lab (AID 2284240)
In short: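 Apoptosis is scored by activated caspase-3/7 luminescence in WA09-derived neural progenitor cells, measured 26.5 h after chemical dosing. Values represent gain of signal relative to DMSO vehicle.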

[11] = IUF_NPC2c_oligodendrocyte_migration_120hr: Leibniz Research Institute for Environmental Medicine (IUF) 120-hour Neural Progenitor Cell Migration Assay for Oligodendrocyte Migration (NPC2c) (AID 2284297);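 note: O4-positive oligodendrocyte migration distance divided by radial glia migration distance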
In short: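 Using fetal brain neural progenitor spheres differentiating in N2 medium at 37C, compounds were present for 120 h. Oligodendrocyte migration distance, normalized to radial glia migration, was measured from imaged O4 staining.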

[12] = IUF_NPC2a_radial_glia_migration_120hr: Leibniz Research Institute for Environmental Medicine (IUF) 120-hour Neural Progenitor Cell Migration Assay for Radial Glia Migration (NPC2a) (AID 2284298)
In short: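 Exposure of 0.3 mm primary hNPC spheres runs day 0 to 120 h with a half-volume medium change at day 3. Fixed cells get Hoechst staining; high-content analysis of nuclear positions yields radial glia migration distance per well, compared against DMSO controls.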

[13] = IUF_NPC2a_radial_glia_migration_72hr: Leibniz Research Institute for Environmental Medicine (IUF) 72-hour Neural Progenitor Cell Migration Assay for Radial Glia Migration (NPC2a) (AID 2284299)
In short: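 Single 0.3 mm neurospheres were plated per well in N2 differentiation medium and exposed from the start of differentiation. After 72 hours, brightfield images were taken and radial glia migration from the sphere core edge was measured manually in four directions, averaged per well.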

[14] = IUF_NPC2b_neuronal_migration_120hr: Leibniz Research Institute for Environmental Medicine (IUF) 120-hour Neural Progenitor Cell Migration Assay for Neuron Migration (NPC2b) (AID 2284300)
In short: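 Fetal human NPC spheres migrate on PDL/laminin during 120 h compound treatment; neuronal migration distance, glia-normalized, scored versus DMSO control.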

[15] = IUF_NPC3_neuronal_differentiation_120hr: Leibniz Research Institute for Environmental Medicine (IUF) 120-hour Neuronal Differentiation Assay (NPC3) (AID 2284301)
In short: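 Value is percent TUBB3-positive neurons among Hoechst-stained nuclei in the migration area, scored by trained CNN after 120 h differentiation. Primary hNPC spheres on poly-D-lysine/laminin, N2 medium, continuous dosing from day 0, half-refeed day 3; DMSO reference.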

[16] = IUF_NPC4_neurite_length_120hr: Leibniz Research Institute for Environmental Medicine (IUF) 120-hour Neuronal Morphology Assay for Neurite Length (NPC4) (AID 2284302)
In short: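 Neurite length, the mean in um across TUBB3-stained neurons, is derived by skeletonization of high-content images after 120 h differentiation. Compound exposure, 7 concentrations plus solvent control, ran from plating of hNPC spheres on poly-D-lysine/laminin, with medium half-replaced on day 3.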

[17] = IUF_NPC5_oligodendrocyte_differentiation_120hr: Leibniz Research Institute for Environmental Medicine (IUF) 120-hour Oligodendrocyte Differentiation Assay (NPC5) (AID 2284304; active = hit-call score of the fitted dose curve at least 0.9, where 1 is the maximum;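 note: primary human fetal neural progenitor spheres plated to migrate and differentiate; share of O4-positive cells among Hoechst nuclei found by CNN image analysis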)
In short: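 After plating on poly-D-lysine/laminin, fetal-derived hNPC spheres differentiated for 120 h at 37C in compound-containing N2 medium, refreshed by half on day 3. O4 immunostaining over Hoechst nuclei in the migration zone gave oligodendrocyte percentage relative to DMSO.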

[18] = IUF_NPC4_neurite_area_120hr: Leibniz Research Institute for Environmental Medicine (IUF) 120-hour Neuronal Morphology Assay for Neurite Area (NPC4) (AID 2284305; active = hit-call score of the fitted dose curve at least 0.9, where 1 is the maximum)
In short: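 Neurite area (pixels, nuclei excluded) of TUBB3-positive neurons from hNPC spheres differentiating 5 days under continuous exposure at 37 C, 5% CO2. High-content imaging; loss of signal versus DMSO control across 7 concentrations.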

[19] = IUF_NPC2-5_cytotoxicity_72hr: Cytotoxicity Assessment at 72 hours in the Leibniz Research Institute for Environmental Medicine (IUF) Neural Progenitor Cell Migration and Differentiation Assay for Cytotoxicity (NPC2-5) (AID 2284306; active = hit-call score of the fitted dose curve at least 0.9, where 1 is the maximum;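 note: LDH release into supernatant measured by resorufin fluorescence marking membrane damage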)
In short: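 Membrane-integrity cytotoxicity at 72 h, read as LDH-driven resorufin fluorescence in supernatant. hNPC spheres from fetal cortex differentiate on coated plates in N2 medium, 37C, 5% CO2; seven serial compound concentrations plus solvent control (DMSO ≤0.1%).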

[20] = IUF_NPC2-5_cytotoxicity_120hr: Cytotoxicity Assessment at 120 hours in the Leibniz Research Institute for Environmental Medicine (IUF) Neural Progenitor Cell Migration and Differentiation Assay (NPC2-5) (AID 2284307; active = hit-call score of the fitted dose curve at least 0.9, where 1 is the maximum)
In short: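 Membrane-integrity loss is quantified by LDH in supernatant after five days of exposure of migrating, differentiating human fetal NPC spheres; seven serially diluted concentrations are tested with DMSO kept at or below 0.1%.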

[21] = IUF_NPC2-5_cell_number_120hr: Cell Number Assessment at 120 hours in the Leibniz Research Institute for Environmental Medicine (IUF) Neural Progenitor Cell Migration and Differentiation Assay (NPC2-5) (AID 2284308);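 note: count of Hoechst-stained nuclei in migration zone around plated human neural progenitor spheres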
In short: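 Seven-point serial dilutions plus solvent control were applied to plated 0.3 mm hNPC spheres at differentiation start, with medium half-replaced at day 3. Nuclei positive for Hoechst in the migration zone were enumerated at 120 h.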

[22] = IUF_NPC2-5_viability_120hr: Viability Assessment at 120 hours in the Leibniz Research Institute for Environmental Medicine (IUF) Neural Progenitor Cell Migration and Differentiation Assay (NPC2-5) (AID 2284312)
In short: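 Alamar blue resorufin fluorescence read after 5 days of differentiation, with compound present from day 0 and replenished at day 3. Primary hNPC spheres on laminin-coated plates, 37C; seven concentrations plus solvent control, fitted against DMSO.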

[23] = CCTE_Mundy_HCI_iCellGluta_NOG_NeuriteLength: CCTE's Neurite Outgrowth Assay in iCellGluta cells for Neurite Length, Mundy Lab (AID 2284318; active = hit-call score of the fitted dose curve at least 0.9, where 1 is the maximum)
In short: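 Automated high-content imaging of betaIII-tubulin (Alexa Fluor-488) and Hoechst-stained cells gave neurite length, normalized to the DMSO baseline.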

[24] = IUF_NPC1_cytotoxicity_72hr: Cytotoxicity Assessment at 72 hours in the Leibniz Research Institute for Environmental Medicine (IUF) Neural Progenitor Cell Proliferation Assay (NPC1) (AID 2284332; active = hit-call score of the fitted dose curve at least 0.9, where 1 is the maximum;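 note: rising LDH signal means more cytotoxicity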)
In short: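 Membrane-integrity loss is scored from LDH released into the medium, detected as resorufin fluorescence, with activity fitted upward relative to baseline. Test material stays on human fetal-derived progenitor spheres for 72 h.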

[25] = CCTE_Mundy_HCI_iCellGluta_NOG_NeuronCount: CCTE's Neurite Outgrowth Assay in iCellGluta cells for Neuron Count, Mundy Lab (AID 2284340; active = hit-call score of the fitted dose curve at least 0.9, where 1 is the maximum;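 note: cells fixed about 48 h after compound addition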)
In short: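 Neuron count read by automated high-content imaging of Hoechst 33342 and betaIII-tubulin/Alexa Fluor-488 labelling in human iPSC glutamatergic neurons. Activity fitted relative to DMSO.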

[26] = CCTE_Mundy_HCI_iCellGluta_NOG_NeuriteCount: CCTE's Neurite Outgrowth Assay in iCellGluta cells for Neurite Count, Mundy Lab (AID 2284342; active = hit-call score of the fitted dose curve at least 0.9, where 1 is the maximum;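 note: chemical exposure about 48 hours starting 2 hours after plating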)

CCOP(=O)(OCC)SCSCC
outcome [1]: inactive | outcome [2]: inactive | outcome [3]: inactive | outcome [4]: inactive | outcome [5]: inactive | outcome [6]: inactive | outcome [7]: inactive | AC50 [8]: 89 µM (active) | AC50 [9]: 84.1 µM (active) | outcome [10]: inactive | outcome [11]: inactive | outcome [12]: inactive | outcome [13]: inactive | outcome [14]: inactive | outcome [15]: inactive | outcome [16]: inactive | outcome [17]: inactive | outcome [18]: inactive | outcome [19]: inactive | outcome [20]: inactive | outcome [21]: inactive | outcome [22]: inactive | AC50 [23]: 49.8 µM (active) | outcome [24]: inactive | outcome [25]: inactive | AC50 [26]: 49.8 µM (active)
